Compounds with a hit are over-represented: about 4.8% of the library has one in this group of screens.
hgDAF12 agonist: hgDAF-12 agonism, primary luciferase screen. HEK293 GAL4-hgDAF12 UAS-luciferase reporter, agonist luminescence; normalized to butyrate control. activation, % at 6.8 µM. 370,000 compounds, 1.8% hits. AID 687014;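 active means activation above a cutoff set at the mean of all screened compounds plus 3 SD, cut at about 10% in these data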;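 further: 0% = DMSO wells and 100% = sodium butyrate wells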
ssDAF12 agonist: S. stercoralis DAF-12 activation, primary screen; AID 652126; activation, % at 6.8 µM; 370,000 compounds, 1% hits; HEK293 ssDAF-12/GRIP1 lit1-tk-luc reporter, luminescence; % of 3 µM dafachronic acid response;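 active means activation above the mean over all tested compounds plus 3 SD, cut at about 0.9% in these data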;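 further: 0% = DMSO-only wells and 100% = 3 µM delta7-dafachronic acid wells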
hcDAF-12 act: activates DAF-12 receptor from parasite H. contortus | AID 652067 | HEK293 hcDAF-12 lit1-tk-luc reporter, luminescence; 0% DMSO, 100% Δ7-dafachronic acid | 370,000 compounds, 1.4% hits | activation, % at 6.8 µM;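 active means activation above the mean of all tested compounds plus 3 SD, cut at about 5.5% in these data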;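 further: 100% = response to 3 µM Δ7-dafachronic acid high control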
DAX1 inh-1: inhibits human nuclear receptor DAX1; 340,000 compounds, 0.99% hits; HEK293 Gal4-DAX1 luciferase reporter, luminescence; AID 504766; P51843; inhibition, % at 6.75 µM;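 active means inhibition above the mean over all tested compounds plus 3 SD, cut at about 4.2% in these data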;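 further: 0% = DAX1-transfected cells with DMSO and 100% = empty-vector control cells with DMSO; inhibition shows as a rise in luminescence from relieved DAX1 repression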
Target sequence (P51843 207-470 limits assumed): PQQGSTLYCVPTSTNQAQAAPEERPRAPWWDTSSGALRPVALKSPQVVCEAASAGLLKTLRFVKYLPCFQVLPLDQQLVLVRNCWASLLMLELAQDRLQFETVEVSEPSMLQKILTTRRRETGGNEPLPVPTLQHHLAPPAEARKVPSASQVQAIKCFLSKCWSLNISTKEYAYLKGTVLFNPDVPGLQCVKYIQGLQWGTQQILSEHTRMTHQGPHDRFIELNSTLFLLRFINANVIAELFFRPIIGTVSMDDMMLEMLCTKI
DAX1 inh-2: DAX1 (NR0B1) inhibition, primary screen; AID 652010; HEK293T StAR-luciferase reporter, SF-1/DAX-1 repression relief; 370,000 compounds, 1.1% hits; inhibition, % at 6.8 µM;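 active means inhibition above the mean over all tested compounds plus 3 SD, cut at about 3.6% in these data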;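 further: 0% = DAX-1 cells with DMSO and 100% = cells lacking DAX-1 with DMSO; higher inhibition means more luminescence from relief of DAX-1 repression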
SMARCA2 activ: SMARCA2 function activation, primary screen. MG213 cells, MMTV-luciferase reporter, dexamethasone, overnight. activation, % at 9.1 µM. 370,000 compounds, 1% hits. AID 652017; in the data active means activation above about 7.8%;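 further: 0% = vehicle wells and 100% = reference activator wells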
The depositor's hits bear a star; x = no result shown.

SMILES	hgDAF12 agonist	ssDAF12 agonist	hcDAF-12 act	DAX1 inh-1	DAX1 inh-2	SMARCA2 activ
CC(=O)N1N=C(c2cccc(NS(C)(=O)=O)c2)CC1c1cccs1 (stereo not given)	-4.1	-0.9	-0.8	-0.5	-0.4	7.9*
CC(C)CNS(=O)(=O)CC1NCc2cc3c(cc21)OCO3 (stereo not given)	0.1	-0.8	-2.3	x	-0.6	-2.9
O=S(=O)(Cc1nc2ccccc2s1)c1ccccc1	10.7*	-0.3	3.8	1.3	3.3	5.4
CC(C)NC(=O)c1cc2c(-c3ccc(Cl)cc3)nn(C)c2s1	2.4	0.4	3.1	4.4*	0.2	-1.2
O=C(NNC(=O)c1cccc(-n2cccc2)c1)c1ccccc1	2.9	-1.4	-0.3	1.1	3.0	-0.8
CC(C)(C)n1nc(C2CC2)c(Br)c1NC(=O)c1ccccc1Cl	0.8	-1.3	-0.9	x	1.2	-4.0
N#Cc1cccc(Cn2ccc3ccc(-c4ccc5ccn(Cc6ccccc6)c5c4)cc32)c1	2.6	-0.1	-0.7	x	-0.6	-3.3
COC(=O)[C@]12C[C@H](CC(=O)N3CCN(C(=O)c4ccco4)CC3)C(=O)N(CCC3=CCCCC3)C1=C[C@H](COCc1ccccc1)O[C@@H]2C	-1.1	-1.8	-0.6	x	0.0	-1.3
O=C(c1ccccc1)N1CCC2CCN(CCc3ccccc3)CC21 (stereo not given)	-3.5	-0.8	1.0	x	0.6	-3.6
O=C(Cc1noc2ccccc12)Nc1ccccn1	10.7*	0.1	2.0	3.8	0.6	2.8
COc1ccc(C(=O)CCNc2ccc(F)cc2)cc1	2.0	-0.9	1.1	5.2*	0.7	1.3
COc1cc(-n2c(C)nc3cc(C(=O)N4CCCC4)ccc32)cc(OC)c1OC	0.2	-0.7	-3.2	x	1.0	2.1
Cc1ccc(C(=O)NCCC(=O)N2CCCC2)cc1	13.1*	0.6	5.2	6.1*	0.6	4.8
O=C1CCC(C(=O)Nc2ccc(Cl)cc2)N1 (stereo not given)	4.9	-1.1	0.6	-0.1	0.0	0.1
CCOC(=O)CON1C(=O)C(C)(C)N(OCC(=O)OCC)C(=O)C1(C)C	-0.9	1.0*	-0.5	-0.4	0.8	1.1
O=C(CC(=O)c1ccccc1)c1ccccc1	10.9*	-0.5	0.8	2.4	3.6*	-2.5
Cc1nn(-c2ccccc2)c2sc(C(=O)N3CCN(C(c4ccccc4)c4ccc(Cl)cc4)CC3)cc12 (stereo not given)	2.6	-0.5	0.4	x	0.3	-0.5
OC(COc1ccc2ccccc2c1Cl)CN1CCOCC1 (stereo not given)	11.5*	-0.6	1.3	1.9	1.9	5.4
O=C(O)COc1ccc2c(c1)O/C(=C\c1cccs1)C2=O	2.6	-0.1	-0.1	0.4	0.1	-1.6
S=c1nc[nH]c2c1[nH]c1ccc(Cl)cc12	-4.7	-0.2	-0.1	5.1*	-1.0	-3.4
CCOC(=O)CC[C@H]1CC[C@]2(CCCN(S(C)(=O)=O)C2)O1	0.4	-0.7	-1.4	x	-1.0	2.0
CN(C)c1ccc(C(O)Cc2nc3ccccc3n2C)cc1 (stereo not given)	0.0	-0.7	5.6*	-1.1	1.8	1.3
O=C(NCCCc1ccccc1)[C@H](Cc1ccccc1)NC1(C(=O)NCCc2c[nH]c3ccccc23)CCOCC1	0.2	-1.0	-0.5	x	x	x
O=C(NCc1ccco1)/C(=C/C=C/c1ccccc1)NC(=O)c1ccco1	-3.3	-1.9	-1.8	2.2	0.0	0.0
COc1cccc(NC(=O)C2CCCN2C(=O)Nc2cccc3c2OCO3)c1 (stereo not given)	5.8	-0.6	-1.6	x	-0.1	-0.9
SMILES	hgDAF12 agonist	ssDAF12 agonist	hcDAF-12 act	DAX1 inh-1	DAX1 inh-2	SMARCA2 activ
Nc1ccc2nc(SCc3ccccc3F)sc2c1	8.1	1.0*	5.4	2.8	-0.1	5.7
COC(=O)[C@]12C[C@H](CC(=O)NCCCN3CCCC3=O)C(=O)N(Cc3ccc(Cl)cc3Cl)C1=C[C@H](C(C)(C)C)O[C@@H]2C	0.7	-1.3	-2.9	x	-1.1	0.5
O=C1[C@@H]2Cc3c([nH]c4ccccc34)C(c3ccccc3)N2C(=O)CN1CCO (stereo not given in full)	3.7	-0.6	2.6	0.8	0.7	0.3
COC(=O)[C@]12C[C@H](CC(=O)NCc3ccc(OC)c(OC)c3)C(=O)N(CCc3ccc(OC)c(OC)c3)C1=C[C@H](C1CCCC1)O[C@@H]2C	-1.4	-1.4	-2.5	x	-1.6	-2.3
CC(C)NC(=O)c1ccc2c3n(nc2c1)-c1ccc(Cl)cc1CO3	6.4	-0.7	1.4	1.7	1.8	4.5
O=C(Cc1csc(Nc2nc(=S)[nH]c3ccccc23)n1)NCc1cccc(Cl)c1	0.0	0.7	6.5*	0.2	-0.7	1.3
c1cc2ccc3ccc(CN4CCOCC4)c4ccc(c1)c2c34	2.3	-1.7	-1.0	0.2	1.3	2.7
CC(=O)Nc1ccc(/C=N/OCC(=O)Nc2ccc(C)cc2)cc1	11.5*	-0.3	2.4	0.7	0.5	3.3
O=C(O)/C=C/c1ccc(O)cc1	-2.5	-0.8	0.4	-0.5	1.2	0.8
O=C(N/N=C/c1ccc2c(c1)OCO2)c1ccc(Cl)cc1Cl	4.9	-0.7	0.9	-1.5	-0.2	1.2
COc1ccc(/C=N/OC(=O)Nc2ccccc2OC)cc1	11.8*	-0.2	1.1	-1.5	-1.1	3.7
COc1cc(OC)cc(C(=O)Nc2cccc3c2CCCC3)c1	3.4	-1.6	-2.4	-0.7	0.0	-1.6
O=[N+]([O-])c1cccc(-c2nc(-c3cccs3)c(-c3cccs3)[nH]2)c1	-2.8	-0.9	-3.3	-0.3	-2.0	-3.0
Cc1cccc(-c2nnc(NC(=O)c3cccs3)s2)c1	-0.5	-0.6	-0.7	4.3*	-0.1	-2.7
COC(=O)[C@H]1C[C@@]2(C)c3ccccc3N(S(=O)(=O)c3ccccc3)[C@H]2N1	-1.6	-1.2	2.6	x	-0.5	-1.6
O=C(NC1CCCC1)C(c1ccc(F)cc1)N(C(=O)c1csnn1)C1CCCC1 (stereo not given)	1.3	-1.2	-1.7	5.9*	0.1	-1.6
C(=Cc1cnnc2ccccc12)c1ccccc1	12.9*	0.6	2.6	2.1	2.1	4.1
COc1ccc(-c2nc3ccccc3n2OCC(=O)O)cc1	10.6*	0.3	0.7	2.7	2.0	3.0
CCSc1nsc(NC(=O)Nc2ccccc2Cl)n1	10.9*	0.0	0.3	1.2	0.1	1.3
Brc1ccccc1-n1nnc(-c2cnc3ccccc3c2)n1	12.8*	3.5*	17.4*	1.1	5.2*	5.7
COc1ccc(OCC2CN(C3CCCC3)S(=O)(=O)CCO2)cc1 (stereo not given)	-0.6	-1.3	-2.5	x	-1.7	-4.1
Cc1ccc(N2C(=O)[C@@H]3[C@H](C2=O)[C@H]2C=CC=NN2[C@@H]3C(=O)Nc2ccccc2)cc1	1.6	1.2*	2.9	-2.4	0.4	-0.9
CN(C)C(=O)C12CCC(C)(C(=O)C1Br)C2(C)C (stereo not given)	0.5	1.0*	0.3	-0.8	-0.5	-1.9
CCc1ccc(C=NN2CCN(Cc3ccc(C)cc3C)CC2)cc1	-1.7	-2.0	0.5	x	-1.0	-1.2
Cc1cccn2c(=O)c3cc(C(=O)N4CCCCC4)sc3nc12	6.5	1.5*	4.9	1.6	0.8	-0.9

High-throughput results deposited in PubChem by The Scripps Research Institute Molecular Screening Center.
